Measurements taken from PubChem BioAssay AID1508615 (Milbrandt Lab, Department of Genetics, Washington …, 2020).
Hit rate of the full screen: of about 1,600 compounds, about 20 (1%) were called active. The full list was thinned out, with actives kept by preference. Unmarked numbers belong to inactive results.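 How the source made its calls: active means ratio of uncleaved NAD to its breakdown product ADP-ribose above 4, meaning the enzyme was inhibited; inactive means the rest.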

Target: NAD(+) hydrolase SARM1 (Homo sapiens) (UniProt Q6SZW1)
Assay: SARM1 TIR NADase inhibitors by HPLC, primary screen, cell lysate, HPLC readout (AID 1508615);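 further: substrate NAD at 5 µM with 60 min at 37 °C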
Settings: HEK293T SAM-TIR lysate, at 5 µM, hits give high values

Sequence of NAD(+) hydrolase SARM1 (Homo sapiens) (Q6SZW1 whole entry, looked up): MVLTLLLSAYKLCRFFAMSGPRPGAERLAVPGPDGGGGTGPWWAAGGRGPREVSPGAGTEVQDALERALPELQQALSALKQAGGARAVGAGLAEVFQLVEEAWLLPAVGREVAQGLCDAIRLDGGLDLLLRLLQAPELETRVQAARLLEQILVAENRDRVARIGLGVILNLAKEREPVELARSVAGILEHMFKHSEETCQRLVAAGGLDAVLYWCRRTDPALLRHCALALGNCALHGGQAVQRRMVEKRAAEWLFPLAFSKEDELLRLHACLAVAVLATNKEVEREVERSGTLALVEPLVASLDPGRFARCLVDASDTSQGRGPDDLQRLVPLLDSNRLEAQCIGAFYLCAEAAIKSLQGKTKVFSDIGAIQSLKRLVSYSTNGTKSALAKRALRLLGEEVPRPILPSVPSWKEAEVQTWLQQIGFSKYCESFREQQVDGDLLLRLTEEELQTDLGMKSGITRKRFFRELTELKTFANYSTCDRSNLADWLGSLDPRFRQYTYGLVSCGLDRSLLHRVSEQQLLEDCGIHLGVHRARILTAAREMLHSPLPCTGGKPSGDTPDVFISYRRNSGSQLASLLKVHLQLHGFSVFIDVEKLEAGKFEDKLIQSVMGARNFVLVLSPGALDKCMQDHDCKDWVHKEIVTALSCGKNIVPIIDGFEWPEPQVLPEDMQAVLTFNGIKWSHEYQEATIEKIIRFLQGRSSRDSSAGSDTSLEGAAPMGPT

| SMILES | NAD/ADPR ratio |
| --- | --- |
| CCOC(=O)c1c[nH][nH]c1=O | 3 |
| O=C1NC(=O)N2CCSC2(Cc2ccccc2)N1 (centres undefined) | 3 |
| Oc1cc(CNC2CCCCC2)c(O)cc1CNC1CCCCC1 | 10.8 (active) |
| CC1(C)CC2(C)OC2C2(C1)N=NC(=Nc1ccccc1)O2 (centres undefined) | 3 |
| CN(NC(=O)C(=O)NCc1ccco1)C(=O)NC1CCCCC1 | 3 |
| NCc1c(O)ccc2ccccc12 | 3 |
| OC(c1cc(-c2ccc(Cl)cc2)nc2ccccc12)C1CCCCN1 (centres undefined) | 3 |
| C1=CC2(C=C1)OC21CCC2(C=CC3(C2)OC3C2CCCCC2)CC1 (centres undefined) | 3 |
| S=c1c2[nH]cnc2ncn1CCSc1ncnc2nc[nH]c12 | 3 |
| CCOP(=O)(OCC)/C(C#N)=C/c1ccc(-c2ccc(F)cc2F)o1 | 3 |
| CNc1ncn(-c2c(C)cccc2C)c(=O)n1 | 3 |
| Clc1nc(NCCc2ccccc2)c2cn[nH]c2n1 | 2.8 |
| CCCCOc1nc2c(c(=O)n(C)c(=O)n2C)n1C | 3 |
| S=C(Sc1ccc(Cl)cc1)Sc1ccc(Cl)cc1 | 3 |
| CC1CCC(C(C)C)C(NC(=O)c2ccncc2)C1 (centres undefined) | 3 |
| COC(=O)c1cncc(C)c1 | 3 |
| Cn1ncc2c(Nc3ccccc3Cl)nc(Cl)nc21 | 3 |
| Cc1nn(-c2ccccc2)c2c1C(c1ccc([N+](=O)[O-])cc1)C(C#N)=C(N)O2 (centres undefined) | 3 |
| Cc1ccc(-c2cssc2=S)cc1 | 3 |
| O=[N+]([O-])c1ccc(Sc2cccc[n+]2[O-])c2nonc12 | 12.6 (active) |
| CN(C)CC1C2CCC(C2)C1O (centres undefined) | 3 |
| COc1cccc(/C=C2\CCc3ccccc3C2=O)c1 | 3 |
| CSc1nc(Cl)cc(=O)[nH]1 | 3 |

| SMILES | NAD/ADPR ratio |
| --- | --- |
| Cc1ccc(S(=O)(=O)N(C)C)cc1[N+](=O)[O-] | 3 |
| O=C(O)CCC1(c2ccccc2)NC(=O)NC1=O (centres undefined) | 3 |
| COC(=O)C1(C(=O)OC)C2C(=O)C3C(C21)C3(C(=O)OC(C)(C)C)C(=O)OC(C)(C)C (centres undefined) | 3 |
| O=C1c2cc([N+](=O)[O-])ccc2-c2cc(Br)c(N=C(NO)C(F)(F)F)cc21 | 3 |
| S=c1cn[nH]c2ccccc12 | 3 |
| O=c1nccc(SCc2ccc(Cl)cc2Cl)[nH]1 | 3 |
| CCOC(=O)/C(C#N)=C1\SS/C(=C(/C#N)C(=O)OCC)S1 | 7.9 (active) |
| CCOc1ccc(NC(=O)N(O)C2(C#N)CCCCC2)cc1 | 3 |
| C=CCOc1ccnc(-c2ccccc2)n1 | 3 |
| CS/C(=C\c1ccc(C(=O)c2ccc(C)cc2)n1C)S(C)=O (centres undefined) | 3 |
| Cc1cccc(Nc2sc(C(=O)c3cc4cc(Cl)ccc4o3)c(N)c2C#N)c1 | 3 |
| CCN1CCC(Nc2ccnc3cc(Cl)ccc23)CC1 | 3 |
| NC(=O)CCC(C(=O)O)N1C(=O)C2C3CCC(C3)C2C1=O (centres undefined) | 3 |
| c1cncc(-c2nc3ccccc3s2)c1 | 3 |
| COC(=O)CC1(C(=O)OC)Nc2cc(Cl)c(Cl)cc2S(=O)(=O)N1O (centres undefined) | 13.5 (active) |
| Cn1c(=O)c2[nH]c(COc3ccc(C(C)(C)C)cc3)nc2n(C)c1=O | 3 |
| Nc1ccc(C(=O)Nc2ccc(Nc3ccncc3)cc2)cc1 | 3 |
| NC(=O)Nc1n[nH]c(-c2ccccc2)n1 | 3 |
| O=S(=O)(O)c1ccc2c(c1)C(C(Cl)(Cl)Cl)OC(C(Cl)(Cl)Cl)O2 (centres undefined) | 3 |
| Nc1ncnc2c1ncn2C1C=C(CO)C(O)C1O (centres undefined) | 3 |
| N#Cc1cnn(-c2cccc(Cl)c2)c1-n1cccc1 | 3 |
| Cc1c(N2CCCC2)cc2c(c1NC(=O)c1ccccc1Cl)C(C)(C)CC2(C)C | 3 |
| CC(C)(c1cc(Cl)c(O)c(CN2CCOCC2)c1)c1cc(Cl)c(O)c(CN2CCOCC2)c1 | 3 |

| SMILES | NAD/ADPR ratio |
| --- | --- |
| S=c1nc[nH]c2c1cnn2-c1ccccc1 | 3 |
| CCC(CO)Nc1nc2ccc(Cl)cc2c2ccccc12 (centres undefined) | 3 |
| C(=C\c1ccncc1)/c1ccncc1 | 3 |
| O=C(Nc1ccc(Cl)c([N+](=O)[O-])c1)Nc1nc2ccccc2s1 | 3 |
| Cc1ccc(N=Nc2ccc(C)cc2NC(=O)Nc2ccccc2F)cc1 | 3 |
| Cc1cc2nc3ccc(=[N+](C)C)cc-3sc2cc1N | 3 |
| Cc1ccc(N2CCN(CC(O)COc3cccc(C)c3)CC2)cc1 (centres undefined) | 3 |
| Cc1cc(NC(=O)c2ccccc2)nc(C)n1 | 3 |
| O=C1C(=Nc2cccc(Cl)c2)CC(c2ccc(Cl)cc2)N1c1cccc(Cl)c1 (centres undefined) | 3 |
| Cn1c(=O)c2c(nc(N3CCOCC3)n2C)n(C)c1=O | 3 |
| CCCCOc1ccc(NC(=O)Nc2nnc(C)s2)cc1 | 3 |
| O=c1cc(CO)[nH]nc1CO | 3 |
| O=c1[nH]cnc(CN2CCCCC2)c1O | 3 |
| Cc1nc(N)nc(Nc2ccc(C#N)cc2)c1Br | 3 |
| O=C(O)CCC(=O)OCCN(Cc1ccc(Oc2ccc([N+](=O)[O-])cc2)cc1)C(=O)C(Cl)Cl | 3 |
| CCOC(=O)/C(C#N)=C/c1cccc(C)c1 | 3 |
| Cc1cccc(NC(=S)Nc2cccc(C)n2)n1 | 3 |
| Cc1nc2c(O)cccc2cc1CO | 3 |
| O=C(O)CCNC1CCCCC1 | 3 |
| O=C(c1ccccc1)C1C(c2ccccc2)C1[N+](=O)[O-] (centres undefined) | 5.3 (active) |
| Cc1cc2cc3c(=O)[nH]c(=O)cc-3n(CC(O)C(O)C(O)CO)c2cc1C (centres undefined) | 3.3 |
| Cc1nc(Nc2ccc(F)cc2)nc(Nc2ccc(F)cc2)c1[N+](=O)[O-] | 3 |
| COc1ccc2c(c1)c1ccc3c(c1n2C)C(=O)C=CC3=O | 7.6 (active) |

| SMILES | NAD/ADPR ratio |
| --- | --- |
| O=c1cc[nH]c2c(Cl)cccc12 | 3 |
| Cc1nc2ccc(Cl)cn2c1[N+](=O)[O-] | 3 |
| O=c1c2ccccc2ncn1-c1ccc(Cl)cc1 | 3 |
| NC(=O)c1ccccc1NC(=O)c1ccccc1Cl | 3 |
| Cc1cc2nc(-c3ccccn3)c(-c3ccccn3)nc2cc1C | 3 |
| CCOC(=O)Cc1cc(=O)[nH]n(-c2ccccc2)c1=O | 3 |
| CCOc1ccc(NC(=O)c2cc3ccccc3cc2O)cc1 | 3 |
| C#CCOCC1CN(c2ccccc2)C(=O)O1 (centres undefined) | 3 |
| O=[N+]([O-])c1ccc(NN=C(c2ccccc2)c2ccccc2)nc1 | 2.8 |
| CCCCOP(=O)(OCCCC)C1(C)CC(=O)CC(C)(C)C1 (centres undefined) | 3 |
| COc1ccc(C2=NC(=O)NC2c2ccc(OC)cc2)cc1 (centres undefined) | 3 |
| COc1cc(-c2ccc(NC(=O)NC3CC3)c(OC)c2)ccc1NC(=O)NC1CC1 | 3 |
| CCCCCn1cnc2c(=S)nc(N)[nH]c21 | 3 |
| CC(O)c1nc2c(c(=O)n(C)c(=O)n2C)n1C (centres undefined) | 3 |
| Cc1cc(=O)n2c3c(c4c(cc13)c(CN(C)C)cc(=O)n4C)OC2 | 3 |
| CSc1cccc(NC(=O)Nc2nc3c(C)cccc3s2)c1 | 3 |
| CC1=C(C#N)C(C)(C)C(C#N)=C(C)N1 | 3 |
| Nc1nc(Cl)cc(Nc2ccccc2Cl)n1 | 3 |
| Cc1ccc([N+](=O)[O-])cc1NC(=O)Nc1cccc(F)c1 | 3 |
| Cn1cnc([N+](=O)[O-])c1Sc1nnc(-c2cccnc2)n1C | 3 |
| COc1ccc(N=Cc2c(O)ccc3c2oc2cc(Cl)c(O)c(Cl)c23)cc1 | 3 |
| Cc1ccc(-c2nc(-c3nccc4ccccc34)oc2-c2ccccc2)cc1 | 3 |
| COc1cc(/C=N/Nc2nc3c([nH]2)c(=O)n(C)c(=O)n3C)ccc1O | 3 |

| SMILES | NAD/ADPR ratio |
| --- | --- |
| Cc1ccc2c(c1)sc1nncn12 | 3 |
| O=C1NC(=O)C2(CCc3ccccc32)N1 (centres undefined) | 3 |
| CSC1=NC=C(C#N)C2=NC(c3ccc(Cl)cc3)NN12 (centres undefined) | 3 |
| Cc1cc(=O)c2cc(C(=O)c3ccccc3)ccc2[nH]1 | 3 |
| O=C(c1cccnc1)C1Cc2ccccc2C1=O (centres undefined) | 3 |
| Nc1nc(N)nc(C2C=CCCC2)n1 (centres undefined) | 3 |
| CN1C(=O)CC2(C)C1=CCc1scnc12 (centres undefined) | 3 |
| CC1(C)CCCC2(C)C(OCCO)=CC(=O)C=C12 (centres undefined) | 3 |
| NC(=O)N/N=C1\CC2CC1C1C=CCC21 (centres undefined) | 3 |
| Cc1[nH]c(=S)[nH]c(=O)c1CCC1OCCO1 | 3 |
| Nc1ccc2c(c1Cl)C(=O)c1ccc(N)c(Cl)c1C2=O | 3 |
| COc1cc(CCC(=O)O)on1 | 3 |
| COc1cccc(NC(=S)Nc2ccc(O)cc2)c1 | 3 |
| C=CCNC(=S)Nc1cccc([N+](=O)[O-])c1 | 3 |
| Nc1ccc(C(=O)Oc2ccc([N+](=O)[O-])cc2)cc1 | 3 |
| O=C1OCC/C1=C\OCCCO/C=C1\CCOC1=O | 3 |
| O=C(c1ccccc1)c1ccc(Sc2ccc([N+](=O)[O-])cc2)cc1 | 3 |
| CC1=C(c2ccccc2)C=NNCC1=O | 3 |
| CCOC(=O)c1ccc(NC(=O)Oc2cc(C)c(Cl)cc2C(C)C)cc1 | 3 |
| N#CN=C(N)c1ccccc1 | 3 |
| CC(=O)c1cc(O)c2ccccc2c1O | 10.2 (active) |
| Cc1ccc(NC(=S)NC(=O)c2ccccc2)cc1NC(=S)NC(=O)c1ccccc1 | 3 |
